Bioassay records: PubChem BioAssay, National Center for Advancing Translational Sciences (NCATS)
The list is not random: actives were taken first. Their share in the collection is about 19%.
IL1B secr inh: blocks inflammasome-driven IL-1 beta release | THP-1 LPS/ATP IL-1B secretion, AlphaLISA, 16 h; active compounds read low | activity change, % at 57.5 µM | hit rate 4.7% among 360,000 | AID 743279; in the data active = activity change below about -50%; inconclusive = mostly about -30% to -49%
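Secreted IL-1B measured by AlphaLISA bead assay after 16 h compound exposure of THP-1 cells; compounds (final up to 57.5 uM) added 1 h before LPS (250 ng/mL) and ATP (1.25 mM) stimulation; lower signal means less secretion.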
TDP1 inh: inhibitors of human tyrosyl-DNA phosphodiesterase TDP1; recombinant TDP1, AlphaScreen DNA substrate cleavage; Potency, µM (doses to about 130 µM), most hits filed as inhibitors; hit rate 0.28% among 350,000; AID 485290; note: nearly all actives have a fitted effect of over 40% in size
Target sequence (Q9NUW8 whole entry, looked up): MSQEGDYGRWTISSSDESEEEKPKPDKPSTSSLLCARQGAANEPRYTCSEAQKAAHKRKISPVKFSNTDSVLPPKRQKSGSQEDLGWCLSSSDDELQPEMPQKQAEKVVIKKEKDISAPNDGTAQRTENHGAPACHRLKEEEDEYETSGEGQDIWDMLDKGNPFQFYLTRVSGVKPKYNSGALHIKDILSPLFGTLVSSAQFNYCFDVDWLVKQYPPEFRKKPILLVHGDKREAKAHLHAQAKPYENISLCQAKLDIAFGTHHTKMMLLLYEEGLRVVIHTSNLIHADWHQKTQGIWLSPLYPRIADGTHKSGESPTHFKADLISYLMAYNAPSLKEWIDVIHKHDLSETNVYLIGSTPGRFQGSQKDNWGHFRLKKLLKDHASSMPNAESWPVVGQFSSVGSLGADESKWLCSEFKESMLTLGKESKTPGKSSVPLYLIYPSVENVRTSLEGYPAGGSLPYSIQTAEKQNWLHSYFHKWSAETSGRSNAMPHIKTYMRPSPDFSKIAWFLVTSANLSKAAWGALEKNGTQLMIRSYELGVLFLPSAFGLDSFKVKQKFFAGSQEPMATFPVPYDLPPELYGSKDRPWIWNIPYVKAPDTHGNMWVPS
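Steps: enzyme plus compound, 15 min RT; add biotin/phosphotyrosine-FITC oligonucleotide (15 nM final), react 5 min; add donor/acceptor beads (10 ug/ml final), 10 min; read AlphaScreen. Tdp1 at 1 nM final.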
TGFb inhibitor: inhibitors of TGF-b signaling; HepG2 CAGA-GFP TGF-b/SMAD3 reporter, GFP fluorescence, 18 h; TGF-beta stimulated, 500 pg/mL final; Potency, µM (top dose mostly 46.1 µM), actives largely listed as inhibitors; hit rate 1.2% among 410,000; note: nearly all actives have a fitted effect of over 65% in size
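Per well, imaged GFP fluorescence of HEPG2 CAGA-GFP cells gives the signal; cells get compound, then TGF-beta (500 pg/mL final), 18 h at 37 degrees C; %Activity versus -TGF-beta and +DMSO controls.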
DT40 TDP1 CPT: growth inhibition of DT40 Tdp1-/-;hTDP1 cells with camptothecin (screen for TDP1 inhibitors). hit rate 12% among 420,000. chicken DT40 Tdp1-/-;hTDP1 cells + 20 nM CPT, ATP luminescence, 48 h. Potency, µM (titrated, usually from 46.2 µM), hits mostly inhibitors; note: nearly all actives have a fitted effect of over 55% in size
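Cell growth measured by CellTiter-Glo luminescence after a minimum 48 h, 37 C compound exposure with 20 nM CPT in Tdp1-knockout DT40 cells stably expressing hTDP1, seeded 400/well; qHTS titration format.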
HepG2 viability: kills HepG2 cells in TGF-b inhibitor counter-screen. HepG2 CAGA-GFP viability, ATP luminescence, 18 h. Potency, µM (titrated, usually from 46.1 µM), actives largely listed as cytotoxic. hit rate 0.76% among 410,000
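HepG2 CAGA-GFP cells (1000/well, DMEM with 1% FBS) received compound, then TGF-beta at 500 pg/mL final, and were incubated 18 hours at 37 degrees C. Viability was read by CellTiter-Glo luminescence. Media-only wells were set as complete cell-killing and DMSO as no toxicity.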
TDP1 cell noCPT: qHTS for Inhibitors of human tyrosyl-DNA phosphodiesterase 1 (TDP1): qHTS in cells in absence of CPT | hit rate 15% among 420,000 | DT40 Tdp1-/- hTDP1 cells, no CPT, ATP luminescence, 48 h | Potency, µM (series often up to 46.2 µM), hits mostly inhibitors; note: nearly all actives have a fitted effect of over 55% in size
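Chicken DT40 Tdp1-/- cells stably complemented with human TDP1 were seeded at 400 cells/well with DMSO in place of 20 nM camptothecin. After compound pinning, cells grew at least 48 hr at 37 °C; viability read by CellTiter-Glo luminescence.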
Hits are given with their value; – = inactive; ? = inconclusive; · = no result shown; [ ] = remark or other dose. Unless noted, calls come from the whole dose curve; as a rule, active = well fitted curve in the direction sought with a large enough effect; inconclusive = small, poorly fitted or top-dose-only effect, or another doubt; inactive = no such curve, though single readings can be large; an effect the other way counts as inactive or inconclusive.

SMILES	IL1B secr inh	TDP1 inh	TGFb inhibitor	DT40 TDP1 CPT	HepG2 viability	TDP1 cell noCPT
O=C(Cc1cccc2ccccc12)N/N=C/c1ccc(Sc2nc3ccccc3s2)o1	–	–	–	16µM	–	?
O=C1NC(=Nc2ccc(O)cc2)S/C1=C/c1ccco1	–	–	–	?	–	18µM
CCOc1ccccc1-c1nnc2n1N=C(c1cc(OC)cc(OC)c1)CS2	·	–	·	·	·	·
COc1ccccc1-c1c(C#N)c(N)nc2c1CCc1ccccc1-2	–	–	–	6.5µM	–	6.5µM
COC(=O)c1cc(Cl)ccc1NCC(N)c1ccccc1 (configuration not stated)	?	·	?	18.4µM	–	?
O=C(NCCc1cccc(Cl)c1)c1ccc(Cl)c([N+](=O)[O-])c1	-97.7	–	–	?	–	20.6µM
COc1ccc(NC(=O)c2cc(=O)c3ccccc3o2)cc1Cl	–	·	–	–	–	–
COc1cc(S(=O)(=O)Nc2cccc(C)c2)ccc1NC(=O)c1cccnc1	–	–	–	?	–	15µM
O=C(CC1N=C2c3ccccc3N=C(SCc3ccc(Cl)cc3)N2C1=O)NC1CCCCC1 (configuration not stated)	·	–	–	?	–	?
Cc1cc2c(NC(=O)CCCC(=O)O)cccc2nn1	–	–	–	–	–	–
CN1CCN(C(=O)CCN2C(=O)/C(=C/c3cccc(Br)c3)SC2=S)CC1	-76	·	18µM	?	–	12µM
CC(=N\NC(=O)c1ccc([N+](=O)[O-])cc1)/C(=N/O)C(=O)Nc1ccccc1	–	–	–	?	–	?
N#C/C(=C\c1ccc(N2CCOCC2)o1)C(=O)Nc1ccc(O)cc1	-55	–	–	?	–	29µM
Cc1ccc(CNC(=O)c2cccn2-c2nnc(N3CCCC3)s2)cc1	·	–	?	?	–	?
Cc1cccc(N2C(=O)N3[C@H](c4ccc(Br)cc4)[C@@H]4C(=O)N(C(C)(C)C)C(=O)[C@@H]4[C@]3(C)C2=O)c1	–	·	–	18µM	–	?
Cc1ccc(Cl)cc1N1CCN(C(=O)c2ccc3c(c2)N(Cc2ccccc2F)C(=O)c2ccccc2S3(=O)=O)CC1	·	–	–	–	–	?
Cc1ccc(-n2nc(C)c3c(C(=O)NCCc4ccccc4)cc(C)nc32)cc1	·	–	–	?	–	?
Cc1cc(NC(=O)c2cccs2)cc(-c2nc3cc(Cl)ccc3o2)c1O	·	–	–	·	–	·
COc1ccc(N(CC(=O)Nc2ccc(OC)c(OC)c2)S(=O)(=O)c2ccccc2)cc1Cl	–	–	–	?	–	?
O=C(OCc1ccccc1)N1CCC2CC1c1cc(N3CCN(C(=S)NCCc4ccccc4)CC3)ccc12 (configuration not stated)	–	·	–	?	–	?
COc1ccc(SC[C@H](Cc2ccccc2)N2CC[C@@H](C(C)(C)C)CCC2=O)cc1	-51	–	?	18µM	–	?
COc1ccc2nc(NC(=O)C3CCN(C(=O)c4ccco4)CC3)sc2c1	?	–	–	–	–	?
CCC(CC)COC(=O)C(C#N)c1nc2ccccc2nc1N1CCN(CC)CC1 (configuration not stated)	-60	–	?	21µM	–	?
Cc1c(Cl)ccc2c1NC(=O)[C@]21N[C@@H](Cc2ccccc2)[C@H]2C(=O)N(c3ccc(F)cc3)C(=O)[C@H]21	–	–	10µM	?	–	?
O=Cc1ccc2noc(-c3ccc(Cl)cc3)c2c1	–	–	–	?	–	16µM
FC(F)(F)c1nc(-c2cccs2)ncc1-c1nnnn1-c1ccc(Cl)cc1	–	–	–	4.1µM	–	2.9µM
CC1(C(=O)Nc2nccs2)CCN1C(=O)CC(c1ccccc1)c1ccccc1 (configuration not stated)	–	·	–	16.4µM	–	20.6µM
CC(CCc1ccccc1)NC(=O)C(=O)N1CCOCC1 (configuration not stated)	–	–	–	–	–	–
